Laboratory results published in PubChem BioAssay (NCATS).
Results filed as inconclusive are left out. Calls of active or inactive are those of the source. Calls come from the whole dose curve; as a rule, active = well fitted cell-killing curve with a large enough effect; inconclusive = small, poorly fitted or top-dose-only effect, or effect the other way; inactive = flat fitted curve, though single readings scatter.

Key:
Assay in all cases: Primary qHTS to identify gynecologic anti-cancer compounds using libraries of approved drugs and bioactive compounds (AID 1345084); note: nearly all actives have a fitted effect of over 55% in size
C33A = details: Gynecologic cancer cell panel viability, ATPlite luminescence, 48 h; series mostly up to 57.5 µM
How it was run: (§1)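 ATP-based viability (ATPlite), 1,000 cells/well, 16 h pre-incubation, 48 h compound at 37 C, 5% CO2, 15 min RT before read.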

CAOV3 = details: Gynecologic cancer cell panel viability, ATPlite luminescence, 48 h; series mostly up to 57.5 µM
How it was run: as §1

CASKI = details: Gynecologic cancer cell panel viability, ATPlite luminescence, 48 h; series mostly up to 57.5 µM
How it was run: as §1

Es-2 = details: Gynecologic cancer cell panel viability, ATPlite luminescence, 48 h; series mostly up to 57.5 µM
How it was run: as §1

HeLa = details: Gynecologic cancer cell panel viability, ATPlite luminescence, 48 h; series mostly up to 57.5 µM
How it was run: as §1

Hek293T = details: Gynecologic cancer cell panel viability, ATPlite luminescence, 48 h, control line for the selectivity index; series mostly up to 57.5 µM
How it was run: as §1

JEG-3 = details: Gynecologic cancer cell panel viability, ATPlite luminescence, 48 h; series mostly up to 57.5 µM
How it was run: as §1

Measured: Potency

Nc1nc2c(cnn2CCCc2ccc(O)cc2)c2nc(-c3ccco3)nn12
inactive: all assays above

CCN1CCN(Cc2ccc(C(=O)Nc3ccc(C)c(Oc4ccc5c(c4)CC(=O)N5)c3)cc2C(F)(F)F)CC1
inactive: all assays above

C=C1CC[C@@H]2[C@](C)(CO)[C@H](O)CC[C@@]2(C)[C@@H]1/C=C/C1=CCOC1=O
inactive: all assays above

CC(C)=CCCC1(C)C2CCC1(C)C(O)C2 (centres undefined)
inactive: all assays above

N#Cc1cccc(C(=O)Nc2cc(-c3ccccc3)nn2-c2ccccc2)c1
inactive: all assays above

O=S(=O)(N[C@H]1CCCC[C@@H]1N1CCOCC1)c1ccc(Cl)cc1
inactive: all assays above

COCCN(C(=O)c1cc(OC)c(OC)c(OC)c1)c1nc(-c2ccccc2)cs1
inactive: all assays above

CC(=O)OC1CC(O)(C(C)C)C2C(OC(=O)c3ccc(O)cc3)C=C(C)C(=O)CC12C (centres undefined)
inactive: all assays above

CCNc1nc(Nc2cc(F)c(C(=O)N3CCOCC3)cc2OC)ncc1C(F)(F)F
inactive: all assays above

CC(=O)O[C@@H]1CC2C(C)(C)C(=O)C=C[C@]2(C)C2CC[C@@]3(C)[C@H](c4ccoc4)OC(=O)[C@H]4O[C@]43[C@@]21C (some centres undefined)
inactive: all assays above

COC(=O)CC[C@@H](C)C1CCC2C3CCC4C[C@H](OC(C)=O)CCC4(C)C3C[C@H](O)C21C (some centres undefined)
inactive: all assays above

Cc1nc2c(C(F)(F)F)cccc2nc1-c1ccc(-c2cccc(S(C)(=O)=O)c2)cc1
inactive: all assays above

CC(=O)OC/C(=C/C(=O)O)CC[C@@H]1C(C=O)=CC[C@@H]2C(C)(C)CCC[C@@]12C
inactive: all assays above

Cn1cc(-c2ccc(F)c(C(F)(F)F)c2)nc1C1CCN(c2ncnc3[nH]ncc23)CC1
inactive: all assays above

Cc1cc(N2CCOCC2)ccc1Nc1nc(NC2CCCCC2)c2[nH]cnc2n1
inactive: all assays above

COC(=O)c1cc(Br)cnc1N1CCC(NC2CCCCC2)C(O)C1 (centres undefined)
inactive: all assays above

C=CCCN1CCC2(CC1)CN(C(=O)c1c(F)cccc1F)c1ccc(Cl)cc12
inactive: all assays above

Cc1cn2c(n1)Cc1ccc(Cl)cc1C(c1ccc(N)cc1)=N2
inactive: all assays above

O=C(NCc1nc2ccccc2c(=O)n1-c1ccc(F)cc1)Nc1ccc(Cl)c(C(F)(F)F)c1
inactive: all assays above

C=C1CC2OC(=O)C(=C)C2C(O)/C=C(\C)CCC1O (centres undefined)
inactive: all assays above

O=C(COc1ccc2ccccc2c1Br)Nc1cccnc1
inactive: all assays above

CC(C)Nc1nc(Nc2ccccc2)nc(-c2ccccc2)n1
inactive: all assays above
